Test results taken from PubChem BioAssay (NCATS).
Results filed as inconclusive are left out. Activity calls are given as the source filed them. Calls come from the whole dose curve; as a rule, active = well fitted curve in the direction sought with a large enough effect; inconclusive = small, poorly fitted or top-dose-only effect, or another doubt; inactive = no such curve, though single readings can be large; an effect the other way counts as inactive or inconclusive.

How the values were obtained:
[1] = qHTS Assay for Identifying Gametocytocidal Compounds (AID 743244);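 note: % is set by controls: 0 for no effect and ±100 for the full control effect; actives lower the fluorescent signal which means gametocytes are killed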; details: P. falciparum 3D7 stage III-V gametocytes, alamarBlue, 72 h; max response: active compounds read low
Procedure, shortened: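 P. falciparum 3D7 stage III–V gametocytes (20,000 cells/well) were exposed to compounds for 72 h at 37 °C, 5% CO2. AlamarBlue was then added for 24 h; decreased resorufin fluorescence (Ex 525/Em 598 nm) indicated loss of viability.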

[2] = qHTS assay for measurement of the activity of small molecule inhibitors on Zika virus induced Caspase-3 activity in human iPSC derived neural progenitor cells (hNPCs) (AID 1224857); note: % of control where 0% means no effect; nearly all actives have a fitted effect of over 65% in size
Procedure, shortened: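 hNPCs seeded 350 cells/well, cultured 16–20 h; compounds added 1 h before ZIKV (2 FFU/cell), 37 C 6 h. Caspase-Glo 3/7 luminescence after 30 min RT; % inhibition from induction scaled to uninfected (0%) and infected (100%) wells.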

[3] = qHTS assay for measurement of the activity of small molecule inhibitors on Zika virus induced Caspase-3 activity in human astrocytoma cells (AID 1224859);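 note: plate controls were ZIKV-infected untreated cells for no effect and uninfected cells for full effect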
Procedure, shortened: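 Luminescence read-out (Caspase-Glo 3/7, 30 min RT) of caspase activity in SNB-19 cells infected 6 h with ZIKV, 2 FFU/cell, after 1 h compound pretreatment; % inhibition from induction normalised to uninfected (0%) and infected (100%) wells.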

[4] = qHTS assay to identify small molecule inhibitors of chordoma cells - UCH-1 (AID 1259355); note: % is set by controls: 0 for no effect and ±100 for the full control effect; nearly all actives have a fitted effect of over 55% in size
Procedure, shortened: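 Cells (800/well) were seeded and left overnight at 37 C, 5% CO2, then treated with drugs at 15 concentrations plus a combination mix of auranofin, camptothecin, doxorubicin, rubitecan and topotecan. Viability after 48hr was read by CellTiter-Glo luminescence.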

[5] = qHTS assay to identify small molecule inhibitors of chordoma cells - UCH-2 (AID 1259356); note: series mostly up to about 46 µM; % is set by controls: 0 for no effect and ±100 for the full control effect
[6] = P-glycoprotein substrates identified in KB-8-5-11 adenocarcinoma cell line, qHTS therapeutic library screen (AID 1346987); details: outcome: dose series up to 44.5 µM; note: series mostly up to about 44 µM; % is set by controls: 0 for no effect and ±100 for the full control effect; nearly all actives have a fitted effect of over 65% in size
Procedure, shortened: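 KB-8-5-11: colchicine-selected sub-line of KB-3-1 over-expressing P-gp; assay medium lacked colchicine. 72 h drug exposure at 37 degree C, CellTiter-Glo.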

C[C@@H](c1ncncc1F)C(O)(Cn1cncn1)c1ccc(F)cc1F (stereo partly drawn)
inactive: max response [1] 4.12% | outcome [2] | outcome [3] | outcome [4] | outcome [5] | outcome [6]

CC1(C)S[C@@H]2[C@H](N=CN3CCCCCC3)C(=O)N2[C@H]1C(=O)O
inactive: max response [1] -2.77% | outcome [2] | outcome [3] | outcome [4] | outcome [5] | outcome [6]

CC(C)(C)NCC(O)COc1cccc2c1CCC(=O)N2 (stereo not drawn)
inactive: max response [1] 15.2% | outcome [2] | outcome [3] | outcome [4] | outcome [5] | outcome [6]

CC(C)NC[C@@H](O)COc1ccc(CC(N)=O)cc1
inactive: max response [1] 23.6% | outcome [2] | outcome [3] | outcome [4] | outcome [5] | outcome [6]

COc1nccnc1NS(=O)(=O)c1ccc(N)cc1
inactive: max response [1] -9.73% | outcome [2] | outcome [3] | outcome [4] | outcome [5] | outcome [6]

CC(=O)NCc1c(I)c(NC(C)=O)c(I)c(C(=O)O)c1I
inactive: max response [1] 12.1% | outcome [2] | outcome [3] | outcome [4] | outcome [5] | outcome [6]

CC1(c2ccccc2)OC(C(=O)O)=CC1=O (stereo not drawn)
inactive: max response [1] 25.1% | outcome [2] | outcome [3] | outcome [4] | outcome [5] | outcome [6]

COc1ccc(C(=O)NCc2ccc(OCCN(C)C)cc2)cc1OC
inactive: max response [1] 7.72% | outcome [2] | outcome [3] | outcome [4] | outcome [5] | outcome [6]

CC(=O)N(CC(O)CN(C(C)=O)c1c(I)c(C(=O)NCC(O)CO)c(I)c(C(=O)NCC(O)CO)c1I)c1c(I)c(C(=O)NCC(O)CO)c(I)c(C(=O)NCC(O)CO)c1I (stereo not drawn)
inactive: max response [1] -5.28% | outcome [2] | outcome [3] | outcome [4] | outcome [5] | outcome [6]

O=C(/C=C/c1ccccc1)OCc1ccccc1
inactive: max response [1] 18.6% | outcome [2] | outcome [3] | outcome [4] | outcome [5] | outcome [6]

COC(=O)c1cccnc1
inactive: max response [1] 29% | outcome [2] | outcome [3] | outcome [4] | outcome [5] | outcome [6]

O=c1[nH]c(=O)c2ccccc2o1
inactive: max response [1] -4.26% | outcome [2] | outcome [3] | outcome [4] | outcome [5] | outcome [6]

CC(CN(C)C)C(C)(O)Cc1ccc(Cl)cc1 (stereo not drawn)
inactive: max response [1] -5.22% | outcome [2] | outcome [3] | outcome [4] | outcome [5] | outcome [6]

Cc1cccc(C(=O)O)c1O
inactive: max response [1] 2.78% | outcome [2] | outcome [3] | outcome [4] | outcome [5] | outcome [6]

CC(N)CCCC(C)(C)O (stereo not drawn)
inactive: max response [1] -9.78% | outcome [2] | outcome [3] | outcome [4] | outcome [5] | outcome [6]

NS(=O)(=O)c1cc(C2(O)NC(=O)c3ccccc32)ccc1Cl (stereo not drawn)
inactive: max response [1] 0.268% | outcome [2] | outcome [3] | outcome [4] | outcome [5] | outcome [6]

CC[C@H](C)[C@H](N)C(=O)O
inactive: max response [1] -11.6% | outcome [2] | outcome [3] | outcome [4] | outcome [5] | outcome [6]

O=C1c2ccccc2C(=O)C1c1ccc(Br)cc1
inactive: max response [1] -7.34% | outcome [2] | outcome [3] | outcome [4] | outcome [5] | outcome [6]

O=C(O)c1ccccc1OP(=O)(O)O
inactive: max response [1] -5.84% | outcome [2] | outcome [3] | activity, negative = inhibition [4] -7.01% [at 1.88 µM] | outcome [5] | outcome [6]

CCCCCC(C)N (stereo not drawn)
inactive: max response [1] 7.89% | outcome [2] | outcome [3] | outcome [4] | outcome [5] | outcome [6]

CC(C)(C)C(=O)OCOC(=O)[C@@H]1N2C(=O)[C@@H](NC(=O)[C@H](N)c3ccccc3)[C@H]2SC1(C)C
inactive: max response [1] 0.54% | outcome [2] | outcome [3] | outcome [4] | outcome [5] | outcome [6]

Cc1cc(C)c(NC(=O)CN(CC(=O)O)CC(=O)O)c(C)c1Br
inactive: max response [1] 9.03% | outcome [2] | outcome [3] | outcome [4] | outcome [5] | outcome [6]

CC(=O)Oc1cccc(O)c1
inactive: max response [1] 2.07% | outcome [2] | outcome [3] | outcome [4] | outcome [5] | outcome [6]

Cc1ccc(S(=O)(=O)NC(=O)NC2CCCCCCC2)cc1
inactive: max response [1] 5.01% | outcome [2] | outcome [3] | outcome [4] | outcome [5] | outcome [6]

CC(O)CCCCn1c(=O)c2c(ncn2C)n(C)c1=O (stereo not drawn)
inactive: max response [1] -9.87% | outcome [2] | outcome [3] | outcome [4] | outcome [5] | outcome [6]

CC(=O)N1C[C@H](O)C[C@H]1C(=O)O
inactive: max response [1] 11.8% | outcome [2] | outcome [3] | outcome [4] | outcome [5] | outcome [6]

Cn1c(=O)c2c(ncn2CCO)n(C)c1=O
inactive: max response [1] 6.91% | outcome [2] | outcome [3] | outcome [4] | outcome [5] | outcome [6]

COC(=O)N/N=C/c1c[n+]([O-])c2ccccc2[n+]1[O-]
inactive: max response [1] 5.03% | outcome [2] | outcome [3] | outcome [4] | outcome [5] | outcome [6]
